The values that follow come from PubChem BioAssay AID1578 (Sanford-Burnham Center for Chemical Genomics, 2009).

Molecules are shown by their SMILES. Among all 290,000 compounds or so, about 3,000 (1%) were called active. This excerpt belongs to a sample that is enriched for actives. A number with no mark means an inactive call. No stated cut-off is given here; in the data, active means inhibition mostly above about 36% (no sharp cut-off); inactive means mostly below about 34%.

One may read the inhibition as the relative decrease from the control value, in per cent.

This assay is described as follows: NOD1 signaling inhibitors, primary screen, cell-based, luminescence, uHTS (AID 1578).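 Further: HEK-293T reporter cells stimulated with the NOD1 agonist gamma-tri-DAP.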 The settings on record: NOD1-driven NF-kB luciferase reporter cells, at 4 µM, active compounds read high. (Reporter assays use an easily measured gene product as a stand-in for the process of interest.)
With `CC(=O)c1cc(C#N)c(NCc2ccccc2)nc1C`, the inhibition was -40.7%.

`O=C1N2c3ccccc3CCc3cccc(c32)C1(O)C(F)(F)F` (stereo not given): the inhibition was -26.6%.

On to `C=C(C)Cc1c(C)c(C#N)c2[nH]c3ccccc3n2c1=O`, for which the inhibition was 19.2%.

Take `CC(=O)Nc1ccc(NC(=O)Cc2ccc(-c3ccccc3)cc2)cc1`: the inhibition was -16.2%.

Take `CN(C(=O)COc1ccccc1)c1nnc(C23CC4CC(CC(C4)C2)C3)s1`: the inhibition is 104% (active).

With `O=C(O)CCc1cc(I)c(Oc2ccc(O)c(I)c2)c(I)c1`, the inhibition was 51.7% (active).

`O=c1nc(SCc2c(F)cccc2Cl)nc(-c2ccc(Cl)cc2)[nH]1`: the inhibition was 9.8%.

As to `Cc1ccc(C)c(OCC(=O)Nc2nc3ccc([N+](=O)[O-])cc3s2)c1`, the inhibition is -16.9%.

Turning to `COc1cc(C(=O)NCCNC(=O)c2cc(OC)c(C)c(OC)c2)cc(OC)c1C`, the inhibition was -45.1%.

Consider `O=C(c1ccc(Sc2cccc(Cl)c2)c([N+](=O)[O-])c1)N1CCN(c2ccccn2)CC1`, for which the inhibition was -34.4%.

Regarding `CCCCOc1ccccc1C(=O)N(Cc1ccco1)C1CCS(=O)(=O)C1` (stereo not given), the inhibition was 25.4%.

For the compound `COC(=O)c1ccc2c(=O)n(Cc3ccco3)c(SCC(=O)Nc3cc(C)on3)nc2c1`, the inhibition is -44.8%.

On to `CC(=O)N1N=C(c2ccco2)CC1c1cccs1` (stereo not given), for which the inhibition is -6.4%.

On to `COC(=O)c1cc(CSc2ncnc3sccc23)oc1C`, for which the inhibition was -1.8%.

Regarding `Cc1nc2cc(NC(=O)Nc3cccc4ccccc34)ccc2n1C`, the inhibition was -27.6%.

Regarding `CCOC(=O)c1[nH]ncc1CN1CCCC(C(=O)c2ccc(OC)c(OC)c2)C1` (stereo not given), the inhibition is 111% (active).

For the compound `CCOC(=O)c1cnn(-c2nc(SC)nc3sc4c(c23)CCCC4)c1N`, the inhibition was -0.3%.

For the compound `C=CCNC(=S)N/N=C/c1ccc(C(C)(C)C)cc1`, the inhibition was 3.2%.

As for `COC(=O)c1c(N)sc(C(=O)NCCc2ccccc2)c1C`, the inhibition was 69.8% (active).

On to `COc1cccc(-n2cnc3sc(C)cc3c2=O)c1`, for which the inhibition was -25.1%.

Turning to `FC(F)(F)c1cc(Oc2ccc(Cl)cc2)ncc1-c1nnc(-c2ccc(Cl)cc2)o1`, the inhibition is -6.5%.

For the compound `COc1cccc(CC(NC(C)=O)C(=O)NC2CCN(c3c4c(nc5ncnn35)CCC4)CC2)c1OC` (stereo not given), the inhibition is -26.4%.

Turning to `CCC(SC1=NCCS1)C(=O)Nc1nnc(-c2ccccc2OC)s1` (stereo not given), the inhibition was -17.6%.

As for `Cc1cc2oc(=O)cc(C)c2cc1NC(=O)CCl`, the inhibition was 42.5% (active).

With `CCC(C)(C)NC(=O)c1cc(S(=O)(=O)N2CCc3ccccc32)cn1C`, the inhibition was 14.8%.

As to `Cc1ccc(NC(=O)CCc2nnc3ccc(N4CCC(C)CC4)nn23)nc1`, the inhibition is -3.1%.

Consider `CCN(CC)S(=O)(=O)N1CCC(C(=O)NCc2ccco2)CC1`, for which the inhibition is 22%.

For `CCCCc1c(C)nc2ccc(Br)cc2c1SCCC#N`, the inhibition was 19.5%.

On to `COc1ccc(Cn2c3nc4ccccc4nc3c3c(=O)n(Cc4ccco4)cnc32)cc1`, for which the inhibition is 32.5%.

In the case of `O=C(Cc1ccccc1)NCc1ccc(-n2cccc2)cc1`, the inhibition was 48.6% (active).

For the compound `COc1cc(/C=C2\CC/C(=C\c3cc(OC)c(OC)c(OC)c3)C2=O)cc(OC)c1OC`, the inhibition was 23%.

`CCOC(=O)C1(CC)NC(c2ccc(OC)c(OC)c2)C2C(=O)N(c3cccc(C(C)=O)c3)C(=O)C21` (stereo not given): the inhibition was -2.3%.

On to `N#C/C(=C\c1ccncc1)c1nc2c(s1)CCCC2`, for which the inhibition was -9.5%.

In the case of `CCN(CC)S(=O)(=O)c1ccc2c(c1)[nH]c(=S)n2CC`, the inhibition was -41.3%.

For the compound `Cn1c(/C(C#N)=C(\O)c2ccc(Cl)s2)nc2ccccc21`, the inhibition was 11.7%.

As to `COC(=O)c1sc(NC(=O)CSc2nc3cccnc3n2C)nc1C`, the inhibition was -10.6%.

Regarding `CN(C)c1nc(C(F)(F)F)cc(=O)[nH]1`, the inhibition is -21.2%.

Consider `O=S1(=O)C=C(SCc2cccc(Cl)c2)Nc2ccccc21`, for which the inhibition was 21.1%.

For `CC(=O)NC(C)c1ccc(Cl)c(Cl)c1` (stereo not given), the inhibition is -19.4%.

As for `CCN(CC)S(=O)(=O)c1ccc(N=Cc2c(C)c(C#N)c(=O)n(C)c2O)cc1`, the inhibition is -9.8%.

With `O=C(CN1CC[n+]2c(-c3cccs3)csc21)c1ccc(Br)cc1`, the inhibition was 5%.

Consider `Cn1c(CNC(=O)c2ccc(F)cc2)cc2ccccc21`, for which the inhibition is -17.9%.

Consider `COc1ccc(Nc2nccc(-c3cccc(N)c3)n2)cc1`, for which the inhibition was 6.7%.

For the compound `O=CNCc1nc2ccccc2n1CCCc1ccccc1`, the inhibition was -1.8%.

On to `O=C(Nc1ccc(Br)c(C(F)(F)F)c1)c1ccc(C(F)(F)F)cc1`, for which the inhibition was 41.9% (active).

On to `Cc1cc(C(F)F)n2nc(C(=O)Nc3cccc(C(F)(F)F)c3)nc2n1`, for which the inhibition was -25.8%.

For `O=C(O)c1cccc(N/N=C/c2ccc(-c3ccccc3)cc2)c1`, the inhibition is 3.6%.

`CC1(C)CC(=O)c2sc(NC(=O)c3ccccc3)nc2C1`: the inhibition was -45.6%.

`O=[N+]([O-])c1cccc(-c2ccc(/C=N/Nc3nc(N4CCCCC4)nc(N4CCCCC4)n3)o2)c1`: the inhibition is 34.4% (active).

Take `COc1ccc(S(=O)(=O)NCc2ccncc2)cc1OC`: the inhibition was 24.7%.

As for `CC(=O)Nc1ccc(NC(=O)COC(=O)/C(=C/c2ccccc2)n2nnnc2C)cc1`, the inhibition was -15.3%.

As for `Nc1ccc(N=Nc2ccccc2)c2cccnc12`, the inhibition was -3.3%.

For the compound `CCOC(=O)C1=C(N)Oc2cc(O)ccc2C1c1cccc([N+](=O)[O-])c1` (stereo not given), the inhibition is 41.2%.

As to `CC(Sc1nnc(N)s1)C(=O)Nc1ccc(N2CCOCC2)cc1` (stereo not given), the inhibition was -20.5%.

Take `O=[N+]([O-])c1cc(CN2CCN(c3ccccc3)CC2)c(O)c2ncccc12`: the inhibition is 31.8%.

In the case of `CCS(=O)CCSc1nc2ccccc2s1` (stereo not given), the inhibition was -10.5%.

For `CC(=O)c1c(C)n(-c2ccc(C)cc2)c2ccc(O)cc12`, the inhibition is 33.3%.

As for `O=C(Nc1ccc(Cl)cc1)c1cc2c(cc1O)[nH]c1ccccc12`, the inhibition is 43.7% (active).

Take `O=C(Cn1c(=O)oc2cc(S(=O)(=O)N3CCCC3)ccc21)Nc1ccc(C(F)(F)F)cc1`: the inhibition is 8.8%.

For `COc1ccccc1CNC(=O)c1ccoc1C`, the inhibition is 47.6% (active).

Turning to `O=C(CN1CCCC1)Nc1nnc(-c2cccs2)s1`, the inhibition was 74.9% (active).

Turning to `O=C(CCl)N(c1ccccc1)C1CCCCC1`, the inhibition was 34.4%.

Turning to `Cc1c(C(=O)NN2CCOCC2)oc2c1ccc1ccccc12`, the inhibition is -35.1%.

Regarding `CC(C)(C)c1ccc(NC(=O)N2CCN(c3ccc([N+](=O)[O-])cn3)CC2)cc1`, the inhibition is 29.4% (active).

Take `COc1cccc(CNC(=O)CCC(=O)N2CCSc3ccccc32)c1OC`: the inhibition was 5.1%.

For `CCCC(=O)NC(C)c1nc2ccccc2n1C(C)C` (stereo not given), the inhibition is -2.5%.

As for `Cc1csc2ncnc(NCCc3ccccn3)c12`, the inhibition is 37%.

Turning to `C=CCn1c(SCc2nc3cc(C(F)(F)F)ccc3c(=O)[nH]2)nc2sc(CC)cc2c1=O`, the inhibition is -9.3%.

Take `COc1ccc(/C=N/NC(=O)Nc2nonc2N)cc1`: the inhibition was -31.2%.

For the compound `CCN(CC)CCn1c(=N)n(CC(O)c2ccco2)c2ccccc21` (stereo not given), the inhibition was 62% (active).

For `O=[N+]([O-])c1cc(Cl)c2cccnc2c1O`, the inhibition is -7.9%.

As for `Cc1sc2ncnc(N3CCC(C(=O)NNC(=O)c4ccccc4Cl)CC3)c2c1C`, the inhibition is 5.2%.

As to `O=C(O)CSc1nc(-c2ccccc2)cc(=O)[nH]1`, the inhibition was -22.9%.

In the case of `O=C(Nc1sc2c(c1C(=O)O)CCC2)c1ccccc1`, the inhibition is 26.9%.

Take `Cc1ccc2c(c1)N(C(=O)CCC(=O)NCc1cccnc1)CC(C)O2` (stereo not given): the inhibition is -33%.

In the case of `O=c1[nH]c(CCl)nc2cc(-c3ccc(Cl)cc3)sc12`, the inhibition was 92.6% (active).

As to `COc1ccccc1N=c1oc2c(OC)cccc2cc1C(=O)NCc1ccco1`, the inhibition was -182%.

As for `COCCn1c(C)cc(C2=NNC(=Nc3ccccc3F)SC2)c1C`, the inhibition is 65.1% (active).

On to `Cc1ccc(NC(=O)CCn2cnc3cc(C)c(C)cc32)cc1`, for which the inhibition was -8.2%.

`Cn1c(=O)c2nc3ccccc3nc2n(C)c1=O`: the inhibition was -21.3%.

For the compound `O=C(NCc1ccccc1)C1COc2ccccc2O1` (stereo not given), the inhibition is -48.6%.

For `COCCn1c(C)cc(C2=NNC(=NC3CC3)SC2)c1C`, the inhibition is 107% (active).

In the case of `O=C(Nc1ccc(C(=O)N2CCOCC2)cc1)Nc1cccc(C(F)(F)F)c1`, the inhibition was 60% (active).

Take `COC(=O)c1oc2ccccc2c1-n1cccc1`: the inhibition is -6%.

On to `CN(Cc1ccon1)Cc1cn(C)nc1-c1ccc2c(c1)OCCO2`, for which the inhibition was -26.3%.

In the case of `CCOc1cc2c3c(c1)C(C)CC(C)(C)N3C(=O)C2=O` (stereo not given), the inhibition is -0.3%.

Consider `CCn1c2ccccc2c2cc(/C=N/NC(=O)c3ccc(O)cc3)ccc21`, for which the inhibition is 32.8%.

On to `CCOCCCNC(=S)Nc1ccc2nc(N3CCOCC3)cc(C)c2c1`, for which the inhibition was -4%.

In the case of `CCOC(=O)N1CCN(C(=O)c2cccc(F)c2)CC1`, the inhibition is -43.9%.

On to `CCOc1cc(NC(=O)CCl)c(OCC)cc1NC(=O)CCl`, for which the inhibition is 71.2% (active).

On to `COc1cccc(/C=N/N2CCN(C3c4ccccc4-c4ccccc43)CC2)c1O`, for which the inhibition is -6.4%.

On to `O=C(Cc1cccs1)Nc1nc2ccccc2s1`, for which the inhibition was -32.2%.

In the case of `Cc1ccc2c(Cl)c(C(=O)Nc3cccnc3)sc2c1`, the inhibition was 87.9% (active).

In the case of `Cc1ccc2c(c1)CCCN2C(=O)Nc1ccc2c(c1)OCO2`, the inhibition is -2.3%.

Turning to `Cc1cccc(N(Cc2ccccc2)C(=O)c2ccc(S(C)(=O)=O)cc2)c1`, the inhibition is 5.8%.

`O=C(c1ccc2c(Cl)c3c(nc2c1)CCCC3)N1CCC(N2CCCCC2)CC1`: the inhibition was -13.1%.

For the compound `CCCCN(C)C(=O)Cn1nc(-c2ccc(Cl)cc2)ccc1=O`, the inhibition was -9.3%.

Regarding `Cc1ccc(C(=O)c2cncc(Br)c2)cc1`, the inhibition was 48.9% (active).

As for `O=C(C1=NN[C@@H]2C(=O)N(c3ccccc3C(F)(F)F)C(=O)[C@H]12)c1cnccn1`, the inhibition was -13.1%.

Turning to `CCCCCCn1ccc(=N)cc1`, the inhibition is 41.6%.
